# In PubChem BioAssay:
# Calls of active or inactive are those of the source. Unless noted, how the calls were made is not given here.
# How the values were obtained:
# [1] = A549 cell viability effects, profiling panel, calcein-AM fluorescence, 48 h, basal (AID 1162); settings: higher = more signal; further: test concentration not given here
# [2] = adipocyte viability effects, profiling panel, cell-based, 3T3-L1 adipocytes, calcein-AM fluorescence, 48 h, basal (AID 1163); settings: 3T3-L1 adipocytes viability, higher = more signal; further: test concentration not given here
# [3] = HepG2 cell viability effects, profiling panel, calcein-AM fluorescence, 48 h, basal (AID 1164); settings: higher = more signal; further: test concentration not given here
# [4] = MM1S cell viability effects, profiling panel, calcein-AM fluorescence, 48 h, basal (AID 1165); settings: higher = more signal;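 further: viability of MM1S multiple myeloma cells under basal unstimulated conditions; test concentration not given here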
# [5] = basal RPMI8226 viability, no added stimulus, profiling panel, cell-based, calcein-AM fluorescence, 48 h, PK04 Diversity Set (AID 1166); settings: RPMI8226 myeloma viability, higher = more signal;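 further: cells grown under basal conditions without added stimulus; test concentration not given here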
# [6] = basal HepG2 mitochondrial membrane potential changes, profiling panel, cell-based, JC-1 fluorescence, 24 h, 100 nL compound (AID 1167); settings: higher = more signal; further: test concentration not given here
# [7] = basal 3T3-L1 adipocyte mitochondrial potential changes, profiling panel, cell-based, JC-1 fluorescence, 3T3-L1 adipocytes, 24 h, 100 nL compound (AID 1168); settings: JC-1 mitochondrial fluorescence, higher = more signal, called active from +8 up or from −8 down; further: test concentration not given here
# [8] = basal RPMI8226 mitochondrial membrane potential changes, profiling panel, cell-based, JC-1 fluorescence, 24 h, 100 nL compound (AID 1169); settings: RPMI8226 myeloma, JC-1 mitochondrial potential fluorescence, higher = more signal; further: test concentration not given here
# [9] = basal MM1S mitochondrial membrane potential changes, profiling panel, cell-based, JC-1 fluorescence, 24 h, 100 nL compound (AID 1170); settings: higher = more signal; further: test concentration not given here
# [10] = A549 lung cancer cell viability effects, profiling panel, resazurin fluorescence, 24 h, PK04 Diversity Set (AID 1171); settings: higher = more signal, called active from +8 up or from −8 down; further: test concentration not given here
# [11] = HepG2 liver cancer cell viability effects, profiling panel, resazurin fluorescence, 24 h, PK04 Diversity Set (AID 1172); settings: higher = more signal; further: test concentration not given here
# [12] = basal S. cerevisiae growth modulation, no modifier, primary screen, OD600, strain BY4716, 24 h, basal condition (AID 1173); settings: OD600, 24 h, higher = more signal, called active from +8 up or from −8 down
# [13] = MM1S myeloma cell viability, profiling panel, resazurin fluorescence, basal, 24 h, PK04 Diversity Set (AID 1174); settings: higher = more signal, called active from +8 up or from −8 down;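 further: MM1S multiple myeloma cell line; test concentration not given here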
# [14] = molecular target: Dihydroorotate dehydrogenase (quinone), mitochondrial (Plasmodium falciparum (isolate 3D7)) (UniProt Q08210); assay: PfDHODH enzyme inhibitors, primary screen, biochemical, C-terminal His tag, absorbance 600 nm (AID 1175); settings: DCIP absorbance 600 nm, higher = more signal, called active from +8 up or from −8 down;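 further: recombinant parasite enzyme with a five histidine tag at its C terminus; test concentration not given here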
# [15] = P. aeruginosa biofilm formation inhibitors, primary screen, strain PAO1, LB-PBS medium, absorbance 600 nm (AID 1176); further: test concentration not given here; settings: P. aeruginosa PAO1 growth/biofilm, A600, 12 h; higher = more signal
# [16] = S. cerevisiae RM11-1a growth modifiers, primary screen, strain RM11-1a, OD600, basal, 24 h (AID 1177); settings: OD600, 24 h, higher = more signal, called active from +8 up or from −8 down;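 further: cultures grown under basal conditions with no added stressor; test concentration not given here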
# [17] = E. coli acrAB mutant growth effects, primary screen, E. coli filamentation inducers, strain DRC39, OD650, 24 h (AID 1178); settings: higher = more signal, called active from +8 up or from −8 down;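 further: growth measured as culture turbidity by optical density at 650 nm; test concentration not given here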
# [18] = E. coli acrAB mutant growth effects, primary screen, E. coli filamentation inducers, strain DRC39, OD650, 48 h (AID 1179);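 further: screen aims at cell division blockers that make cells filament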; settings: E. coli DRC39 delta-acrAB growth, higher = more signal, called active from +8 up or from −8 down
# [19] = RPMI8226 myeloma cell viability, profiling panel, resazurin fluorescence, basal, 24 h, PK04 Diversity Set (AID 1180); settings: higher = more signal;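 further: RPMI8826 multiple myeloma cell line at 5000 cells per well; test concentration not given here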
# [20] = molecular target: E3 ubiquitin-protein ligase XIAP (Homo sapiens) (UniProt P98170); assay: XIAP binders, primary screen, biophysical, small-molecule microarray, fluorescence 635 nm (AID 1181); settings: small-molecule microarray binding, higher = more signal;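 further: score merges 667 nm emission and signal to noise over triplicate slides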
# Chain of E3 ubiquitin-protein ligase XIAP (Homo sapiens) (P98170 whole entry, looked up): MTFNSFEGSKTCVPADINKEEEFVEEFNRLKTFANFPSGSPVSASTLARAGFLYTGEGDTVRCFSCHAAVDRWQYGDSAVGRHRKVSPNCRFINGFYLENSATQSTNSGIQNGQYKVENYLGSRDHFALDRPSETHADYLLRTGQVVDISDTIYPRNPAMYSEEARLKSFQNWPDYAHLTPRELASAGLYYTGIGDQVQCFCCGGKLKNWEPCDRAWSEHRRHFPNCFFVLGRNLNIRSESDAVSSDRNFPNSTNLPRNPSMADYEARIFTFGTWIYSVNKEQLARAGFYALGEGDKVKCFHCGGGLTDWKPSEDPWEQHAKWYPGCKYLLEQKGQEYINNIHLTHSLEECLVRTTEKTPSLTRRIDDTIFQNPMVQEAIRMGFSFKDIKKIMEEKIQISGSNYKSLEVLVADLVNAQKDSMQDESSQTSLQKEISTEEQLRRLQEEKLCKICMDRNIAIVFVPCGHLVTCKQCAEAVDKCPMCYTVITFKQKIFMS
# Chain of Dihydroorotate dehydrogenase (quinone), mitochondrial (Plasmodium falciparum (isolate 3D7)) (Q08210 whole entry, looked up): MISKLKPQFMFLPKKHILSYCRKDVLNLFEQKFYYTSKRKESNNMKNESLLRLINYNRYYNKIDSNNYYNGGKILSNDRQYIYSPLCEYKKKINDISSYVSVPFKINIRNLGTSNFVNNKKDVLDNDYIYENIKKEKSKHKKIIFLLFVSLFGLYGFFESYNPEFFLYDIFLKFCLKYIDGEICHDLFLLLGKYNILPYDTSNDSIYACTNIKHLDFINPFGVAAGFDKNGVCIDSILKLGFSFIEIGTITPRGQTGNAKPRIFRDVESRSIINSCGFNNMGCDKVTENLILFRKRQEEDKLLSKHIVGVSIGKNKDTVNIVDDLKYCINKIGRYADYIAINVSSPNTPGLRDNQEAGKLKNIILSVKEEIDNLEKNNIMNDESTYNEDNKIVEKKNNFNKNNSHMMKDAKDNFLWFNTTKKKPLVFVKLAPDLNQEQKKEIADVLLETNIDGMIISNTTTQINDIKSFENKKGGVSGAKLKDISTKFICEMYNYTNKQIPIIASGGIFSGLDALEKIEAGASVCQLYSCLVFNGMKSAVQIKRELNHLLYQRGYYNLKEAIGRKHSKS
SMILES,z-score [1],z-score [2],z-score [3],z-score [4],z-score [5],z-score [6],z-score [7],z-score [8],z-score [9],z-score [10],z-score [11],z-score [12],z-score [13],composite z-score [14],z-score [15],z-score [16],z-score [17],z-score [18],z-score [19],composite z-score [20]
CC(C)(C)OC(=O)CC[C@@]1(C(=O)NCc2ccccc2)N=C(c2ccc(OCCCO)cc2)O[C@@H]1c1ccccc1N=[N+]=[N-],-0.365,1.55,-0.258,-1.68,-1.41,0.515,1.35 (inactive),-1.01,0.24,-0.682 (inactive),-0.409,0.381 (inactive),-1.36 (inactive),1.45 (inactive),1.2 (inactive),1.99 (inactive),2.98 (inactive),0.914 (inactive),-0.362,0.23
CC(C)C(=C=CC[C@H](O)c1cccc(OCCO)c1)C[C@H](O)c1cc(Cl)cc(Cl)c1O,-0.105,-0.903,0.142,-1.67,0.205,0.00345,0.375 (inactive),-0.527,-0.826,1.01 (inactive),0.84,-4.38 (inactive),0.0849 (inactive),-0.0151 (inactive),0.33 (inactive),0.233 (inactive),0.889 (inactive),0.709 (inactive),1.61,-0.16
COC(=O)c1c(CC[C@@H](CO)NC(=O)N[C@H](Cn2cc(C3(O)CCCCC3)nn2)C(C)C)oc(C(C)=O)c1C(=O)OC,-0.233,1.36,-0.134,-0.722,0.0074,0.74,0.595 (inactive),0.355,-0.202,-1.06 (inactive),-0.752,-3.03 (inactive),0.679 (inactive),-4.51 (inactive),-0.24 (inactive),-0.834 (inactive),1.4 (inactive),0.669 (inactive),0.0252,-0.102
CC(C)(C)OC(=O)CC[C@]1(C(=O)NCC(O)CO)N=C(c2ccc(OCCCO)cc2)O[C@H]1c1ccccc1 (stereo not given in full),0.156,0.833,0.135,0.709,0.0887,0.52,-0.24 (inactive),-0.963,0.437,0.489 (inactive),0.309,-1.84 (inactive),1.04 (inactive),-1.89 (inactive),0.882 (inactive),-0.87 (inactive),1.41 (inactive),0.419 (inactive),0.949,-0.0203
O=C1C[C@@](C(=O)NCCN2CCOCC2)(c2ccc([N+](=O)[O-])cc2)[C@@H](c2ccc(CO)cc2I)N1C1CCCCC1,0.465,0.267,-0.696,-1.55,-0.764,2.87,0.264 (inactive),-0.444,0.267,2.01 (inactive),0.95,-2.72 (inactive),1.11 (inactive),0.362 (inactive),-0.261 (inactive),-1.19 (inactive),0.497 (inactive),0.356 (inactive),0.891,0.0223
O=C(CS)NCCCCCNC(=O)[C@@H]1C[C@@H]2C(=O)N3CCC[C@H]3C(=O)N2[C@@H]1c1cccc(OCCO)c1,-0.174,0.195,0.451,-0.304,-0.799,0.266,0.0369 (inactive),-0.00798,0.305,-0.61 (inactive),-0.514,0.196 (inactive),-0.374 (inactive),-1.8 (inactive),0.711 (inactive),0.119 (inactive),-0.277 (inactive),-0.141 (inactive),-0.664,0.122
O=C1c2ccccc2[C@](Cc2ccccc2I)(C(=O)NCC(F)(F)F)[C@H](c2ccc(CO)cc2)N1C1CCCCC1,1.77,0.515,1.02,-1.75,-3.92,1.3,0.238 (inactive),-0.434,0.23,-0.0818 (inactive),-0.46,-0.754 (inactive),0.247 (inactive),-1.11 (inactive),0.127 (inactive),0.234 (inactive),0.739 (inactive),0.743 (inactive),-0.581,0.129
O=C1O[C@H](c2ccccc2)[C@H](c2ccccc2)N2[C@H]1[C@@H](C(=O)Nc1nc3ccccc3s1)[C@]1(C(=O)Nc3ccccc31)[C@H]2c1ccc(OCCO)cc1,-0.52,0.0354,0.349,-1.68,-1.35,-1.99,3.24 (inactive),-1.07,-1.83,0.0237 (inactive),0.0114,0.445 (inactive),-1.08 (inactive),-1.8 (inactive),3.02 (inactive),1.68 (inactive),-0.476 (inactive),0.282 (inactive),-2.02,-0.356
C=CCC(OC(C)=O)[C@@H]1[C@@H](N(Cc2cc3ccccc3o2)C(=O)Cc2ccc(F)cc2)c2cc(OCCCO)ccc2N1C(=O)c1ccc2ccccc2c1 (stereo not given in full),-0.0032,-0.0993,1.93,-0.915,0.0905,0.855,0.0661 (inactive),-0.159,0.687,0.443 (inactive),-0.081,0.615 (inactive),0.514 (inactive),-1.04 (inactive),0.35 (inactive),-0.41 (inactive),-0.698 (inactive),-0.649 (inactive),0.304,0.555
